These results are taken from PubChem BioAssay (Tox21).

Inconclusive results are not listed. A number with no mark means an inactive call. Calls come from the whole dose curve.

The first assay in a line: qHTS assay to identify small molecule agonists of the AP-1 signaling pathway - cell viability counter screen (AID 1159525). Note: nearly all actives have a fitted effect of over 55% in size. The settings on record: ME-180 AP-1-bla cells viability, ATP luminescence, 5 h; series mostly up to 76.8 µM; viability change, negative = cytotoxic: at the top concentration. The method in brief:
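AP-1-bla ME-180 cells in Opti-MEM with 0.5% dialyzed FBS, compound exposure 5 h at 37 C in 15-point titration. Viability read in the same wells as ATP content by CellTiter-Glo luminescence, normalised to tetra-n-octylammonium bromide and DMSO controls.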
On to `CC1=NN(c2cccc(S(=O)(=O)O)c2)C(=O)C1`, for which the “viability change, negative = cytotoxic” value was -3.37%.

Take `Cc1onc(-c2c(Cl)cccc2Cl)c1C(=O)Cl`: the “viability change, negative = cytotoxic” value is -10.8% [at 35.3 µM].

Consider `N[C@H](C(=O)O)[C@@H](O)c1ccc(O)c(O)c1`, for which the “viability change, negative = cytotoxic” value was 14.3% [at 35.3 µM].

In the case of `C1CCC2=NCCCN2CC1`, the “viability change, negative = cytotoxic” value is -11.3%.

Take `CC(C#N)(CCC(=O)O)N=NC(C)(C#N)CCC(=O)O` (stereo unspecified): the “viability change, negative = cytotoxic” value was 4.35%.

As to `C=CN1CCCCCC1=O`, the “viability change, negative = cytotoxic” value was 2.78%.

As to `CC[N+](CC)(CC)CCOc1cccc(OCC[N+](CC)(CC)CC)c1OCC[N+](CC)(CC)CC`, the “viability change, negative = cytotoxic” value was 2.94% [at 35.3 µM].

Regarding `CC(C)(N)C#N`, the “viability change, negative = cytotoxic” value is -13%.

With `OCCCCCO`, the “viability change, negative = cytotoxic” value was -0.587%.

As for `C=CCOCC(O)CO` (stereo unspecified), the “viability change, negative = cytotoxic” value was 1.89%.

Take `CC(=O)O[C@@]12CO[C@@H]1C[C@H](O)[C@@]1(C)C(=O)[C@H](O)C3=C(C)[C@@H](OC(=O)[C@H](O)[C@@H](NC(=O)OC(C)(C)C)c4ccccc4)C[C@@](O)([C@@H](OC(=O)c4ccccc4)[C@H]21)C3(C)C`: the “viability change, negative = cytotoxic” value was 1.83% [at 35.3 µM].

Consider `CC(C)(C)C(=O)c1ccccc1`, for which the “viability change, negative = cytotoxic” value was -3.46%.

`CCN[C@H]1C[C@H](C)S(=O)(=O)c2sc(S(N)(=O)=O)cc21`: the “viability change, negative = cytotoxic” value was 3.67% [at 35.3 µM].

For the compound `C[N+]12CCC(CC1)C(OC(=O)C(O)(c1ccccc1)c1ccccc1)C2` (stereo unspecified), the “viability change, negative = cytotoxic” value is 3.3% [at 35.3 µM].

For the compound `c1coc(CNc2ncnc3nc[nH]c23)c1`, the “viability change, negative = cytotoxic” value was -16.1%.

Consider `NC(=O)Cc1cccc2ccccc12`, for which the “viability change, negative = cytotoxic” value is 2.46%.

Regarding `CCCn1cc[n+](C)c1C`, the “viability change, negative = cytotoxic” value is -17.8%.

Take `O=C(c1ccccc1)C1(O)CCCCC1`: the “viability change, negative = cytotoxic” value was 3.58%.

For the compound `Nc1ccncc1N`, the “viability change, negative = cytotoxic” value was -2.57% [at 35.3 µM].

In the case of `C=COC(=O)C(C)(CC)CCC(C)C` (stereo unspecified), the “viability change, negative = cytotoxic” value is -1.04%.

As for `CC(=O)Oc1cccc(C)c1`, the “viability change, negative = cytotoxic” value is 1.24% [at 35.3 µM].

As to `CN(C)CCCN(C)CCCN(C)C`, the “viability change, negative = cytotoxic” value was 0.815%.

As for `O=S(=O)(O)c1cc(O)c(O)c(S(=O)(=O)O)c1`, the “viability change, negative = cytotoxic” value was 10.5%.

Turning to `Cc1ncc(COP(=O)(O)O)c(C=O)c1O`, the “viability change, negative = cytotoxic” value is -20.3% [at 35.3 µM].

On to `O=CN(CCO)CCO`, for which the “viability change, negative = cytotoxic” value is 4.01%.

In the case of `CCCc1ncc(C[n+]2ccccc2C)c(N)n1`, the “viability change, negative = cytotoxic” value is 10.4% [at 35.3 µM].

Take `CC1=NS(=O)(=O)c2cc(Cl)ccc2N1`: the “viability change, negative = cytotoxic” value is -4.53% [at 35.3 µM].

Regarding `CCOCC(C)O` (stereo unspecified), the “viability change, negative = cytotoxic” value is -17.7%.

As to `COc1ccnc(CS(=O)c2nc3cc(OC(F)F)ccc3[nH]2)c1OC` (stereo unspecified), the “viability change, negative = cytotoxic” value was 0.131%.

On to `C=C(C)C(=O)OCC(O)CO` (stereo unspecified), for which the “viability change, negative = cytotoxic” value was 10.4% [at 35.3 µM].

For the compound `CCN(C=O)CC`, the “viability change, negative = cytotoxic” value is -5.46%.

`C[C@@H]1CCC[C@H](C)N1`: the “viability change, negative = cytotoxic” value was 6.17% [at 35.3 µM].

Take `COc1cc(-c2ccc(=O)[nH]n2)ccc1OC(F)F`: the “viability change, negative = cytotoxic” value is 2.75% [at 35.3 µM].

With `CC(C)(CCC(=O)O)C(=O)O`, the “viability change, negative = cytotoxic” value was -5.8%.

As to `Cc1ccc(C(=O)Nc2ccc(S(=O)(=O)O)c3cc(S(=O)(=O)O)cc(S(=O)(=O)O)c23)cc1NC(=O)c1cccc(NC(=O)Nc2cccc(C(=O)Nc3cc(C(=O)Nc4ccc(S(=O)(=O)O)c5cc(S(=O)(=O)O)cc(S(=O)(=O)O)c45)ccc3C)c2)c1`, the “viability change, negative = cytotoxic” value is 1.18% [at 35.3 µM].

On to `Cc1nc(C2CCCCC2)c(-c2ccc(S(N)(=O)=O)c(F)c2)o1`, for which the “viability change, negative = cytotoxic” value was -2.37% [at 35.3 µM].

Regarding `COc1cc(C)nc(-n2nc(C)cc2OC)n1`, the “viability change, negative = cytotoxic” value was 10.8% [at 35.3 µM].

With `Cc1coc2ccccc2c1=O`, the “viability change, negative = cytotoxic” value is 2.27% [at 35.3 µM].

Another assay is described as follows: qHTS assay to identify small molecule agonists of the AP-1 signaling pathway (AID 1159526). Note: % is set by controls: 0 for no effect and ±100 for the full control effect. The settings on record: ME-180 (cervical carcinoma) AP-1-bla reporter, beta-lactamase FRET ratio, 5 h; series mostly up to 76.8 µM; activation: at the top concentration.
As to `CC1=NN(c2cccc(S(=O)(=O)O)c2)C(=O)C1`, the “activation” value was 1.45%.

Regarding `Cc1onc(-c2c(Cl)cccc2Cl)c1C(=O)Cl`, the “activation” value is -2.31% [at 35.3 µM].

As to `N[C@H](C(=O)O)[C@@H](O)c1ccc(O)c(O)c1`, the “activation” value was 14.3% [at 35.3 µM].

Take `C1CCC2=NCCCN2CC1`: the “activation” value is 9.17%.

On to `CC(C#N)(CCC(=O)O)N=NC(C)(C#N)CCC(=O)O` (stereo unspecified), for which the “activation” value was -0.432%.

On to `C=CN1CCCCCC1=O`, for which the “activation” value was -1.28%.

On to `CC[N+](CC)(CC)CCOc1cccc(OCC[N+](CC)(CC)CC)c1OCC[N+](CC)(CC)CC`, for which the “activation” value is 1.69% [at 35.3 µM].

As for `CC(C)(N)C#N`, the “activation” value was -14.3%.

Turning to `OCCCCCO`, the “activation” value was -0.0257%.

As for `C=CCOCC(O)CO` (stereo unspecified), the “activation” value was -1.47%.

On to `CC(=O)O[C@@]12CO[C@@H]1C[C@H](O)[C@@]1(C)C(=O)[C@H](O)C3=C(C)[C@@H](OC(=O)[C@H](O)[C@@H](NC(=O)OC(C)(C)C)c4ccccc4)C[C@@](O)([C@@H](OC(=O)c4ccccc4)[C@H]21)C3(C)C`, for which the “activation” value is -2.42% [at 35.3 µM].

Take `CC(C)(C)C(=O)c1ccccc1`: the “activation” value was -2.02%.

Take `CCN[C@H]1C[C@H](C)S(=O)(=O)c2sc(S(N)(=O)=O)cc21`: the “activation” value is -1.17% [at 35.3 µM].

As to `C[N+]12CCC(CC1)C(OC(=O)C(O)(c1ccccc1)c1ccccc1)C2` (stereo unspecified), the “activation” value is -2.69% [at 35.3 µM].

Take `c1coc(CNc2ncnc3nc[nH]c23)c1`: the “activation” value is -10.7%.

Regarding `NC(=O)Cc1cccc2ccccc12`, the “activation” value is -1.54%.

Take `CCCn1cc[n+](C)c1C`: the “activation” value was -6.7%.

For the compound `O=C(c1ccccc1)C1(O)CCCCC1`, the “activation” value was -2.88%.

Take `Nc1ccncc1N`: the “activation” value was 0.685% [at 35.3 µM].

In the case of `C=COC(=O)C(C)(CC)CCC(C)C` (stereo unspecified), the “activation” value was -3.26%.

`CC(=O)Oc1cccc(C)c1`: the “activation” value is -2.94% [at 35.3 µM].

In the case of `CN(C)CCCN(C)CCCN(C)C`, the “activation” value was -9%.

Take `O=S(=O)(O)c1cc(O)c(O)c(S(=O)(=O)O)c1`: the “activation” value was -1.97%.

Consider `Cc1ncc(COP(=O)(O)O)c(C=O)c1O`, for which the “activation” value is -0.671% [at 35.3 µM].

As to `O=CN(CCO)CCO`, the “activation” value is -0.753%.

Take `CCCc1ncc(C[n+]2ccccc2C)c(N)n1`: the “activation” value is 8.18% [at 35.3 µM].

As to `CC1=NS(=O)(=O)c2cc(Cl)ccc2N1`, the “activation” value was -4.08% [at 35.3 µM].

As to `CCOCC(C)O` (stereo unspecified), the “activation” value was -4.52%.

Consider `COc1ccnc(CS(=O)c2nc3cc(OC(F)F)ccc3[nH]2)c1OC` (stereo unspecified), for which the “activation” value is -14.2%.

`C=C(C)C(=O)OCC(O)CO` (stereo unspecified): the “activation” value was 4.32% [at 35.3 µM].

As for `CCN(C=O)CC`, the “activation” value was -0.353%.

For the compound `C[C@@H]1CCC[C@H](C)N1`, the “activation” value was 1.62% [at 35.3 µM].

With `COc1cc(-c2ccc(=O)[nH]n2)ccc1OC(F)F`, the “activation” value is 11% [at 35.3 µM].

With `CC(C)(CCC(=O)O)C(=O)O`, the “activation” value was 0.511%.

With `Cc1ccc(C(=O)Nc2ccc(S(=O)(=O)O)c3cc(S(=O)(=O)O)cc(S(=O)(=O)O)c23)cc1NC(=O)c1cccc(NC(=O)Nc2cccc(C(=O)Nc3cc(C(=O)Nc4ccc(S(=O)(=O)O)c5cc(S(=O)(=O)O)cc(S(=O)(=O)O)c45)ccc3C)c2)c1`, the “activation” value was -0.547% [at 35.3 µM].

On to `Cc1nc(C2CCCCC2)c(-c2ccc(S(N)(=O)=O)c(F)c2)o1`, for which the “activation” value was -8.24% [at 35.3 µM].

Turning to `COc1cc(C)nc(-n2nc(C)cc2OC)n1`, the “activation” value is 7.56% [at 35.3 µM].

On to `Cc1coc2ccccc2c1=O`, for which the “activation” value is 8.18% [at 35.3 µM].
